The structures appear in SMILES notation. The whole screen tested about 360,000 compounds, of which about 2,900 (0.81%) were called active.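 The calls were made as follows: active = inhibition above the mean inhibition across every tested compound plus 3 SD (cut at about 22% in these data); inactive = the rest.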 The sample as a whole holds a higher share of actives than the screen did.

The target in this experiment is Perilipin-5 (Homo sapiens) + 1-acylglycerol-3-phosphate O-acyltransferase ABHD5 (Homo sapiens) (UniProt Q00G26+Q8WTS1). Put plainly: blockers of ABHD5 binding to perilipin-5 – cell lysate, split luciferase complementation, luminescence, primary screen (AID 602281).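 Also: 0% = DMSO only wells and the 100% control is not disclosed.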 The following applies: Split G. princeps luciferase complementation, 4 h, at 4 µM, stronger effect = higher value.
Sequence of Perilipin-5 (Homo sapiens) + 1-acylglycerol-3-phosphate O-acyltransferase ABHD5 (Homo sapiens) (Q00G26 whole entry, looked up): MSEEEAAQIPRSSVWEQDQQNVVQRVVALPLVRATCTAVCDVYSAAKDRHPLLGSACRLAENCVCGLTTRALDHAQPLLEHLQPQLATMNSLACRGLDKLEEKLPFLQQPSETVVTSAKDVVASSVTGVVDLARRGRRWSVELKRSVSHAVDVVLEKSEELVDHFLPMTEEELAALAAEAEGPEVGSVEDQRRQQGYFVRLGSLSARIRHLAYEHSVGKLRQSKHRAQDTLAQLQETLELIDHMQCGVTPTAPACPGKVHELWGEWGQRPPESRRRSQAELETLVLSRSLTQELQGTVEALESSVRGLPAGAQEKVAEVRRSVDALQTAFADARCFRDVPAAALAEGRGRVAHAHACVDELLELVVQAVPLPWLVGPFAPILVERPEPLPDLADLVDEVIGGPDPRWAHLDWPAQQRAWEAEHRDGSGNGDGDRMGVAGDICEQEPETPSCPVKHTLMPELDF
Sequence of Perilipin-5 (Homo sapiens) + 1-acylglycerol-3-phosphate O-acyltransferase ABHD5 (Homo sapiens) (Q8WTS1 whole entry, looked up): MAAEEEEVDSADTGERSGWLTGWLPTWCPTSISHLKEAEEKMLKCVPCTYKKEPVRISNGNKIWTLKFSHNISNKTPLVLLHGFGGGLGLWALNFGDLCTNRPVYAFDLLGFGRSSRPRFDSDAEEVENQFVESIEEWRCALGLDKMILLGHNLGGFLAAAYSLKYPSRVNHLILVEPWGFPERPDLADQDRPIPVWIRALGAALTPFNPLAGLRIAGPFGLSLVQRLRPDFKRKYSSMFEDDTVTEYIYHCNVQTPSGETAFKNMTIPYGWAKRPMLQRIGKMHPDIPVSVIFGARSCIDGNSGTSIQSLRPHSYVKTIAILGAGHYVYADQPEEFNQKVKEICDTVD
`COc1cc(C2/C(=C(\O)c3ccc4c(c3)CC(C)O4)C(=O)C(=O)N2Cc2ccco2)ccc1O` (configuration not stated): the inhibition was 11.1% (inactive). The figure for `CC(=O)N[C@H]1[C@H]([C@H](O)[C@H](O)CO)OC(C(=O)O)=C[C@@H]1O` is 1.93% (inactive); for `CCn1cc(C(=O)N2CC(C)CC(C)C2)c(=O)c2cc(S(=O)(=O)N3CCCC3)ccc21` (configuration not stated) it is -1.5% (inactive); for `O=C(Cn1c(=O)n(Cc2ccco2)c(=O)c2ccccc21)NCC1CCCO1` (configuration not stated) it is -2.17% (inactive). In the case of `Cc1ccc(C(c2sc3nc(C)nn3c2O)N2CCN(c3ccc(F)cc3)CC2)cc1` (configuration not stated), the inhibition was -0.55% (inactive). As to `CC(C)n1cnc2c(NCc3ccccc3)cc(OCC3CCN(C)CC3)cc21`, the inhibition was 52.1% (active). The figure for `c1ccc(CCc2ccccn2)cc1` is -3.97% (inactive); for `CC(C)(C)C(=O)N1CCC[C@@]1(CO)C(=O)O` it is 0.41% (inactive). The result for `CCN(CCCNC(=O)CCn1c(=O)[nH]c2ccsc2c1=O)c1ccccc1` reads -1.79% (inactive); that for `Fc1cccc(Cc2c(-c3cccc(Cl)c3)nc3ccc(Br)cn23)c1`, -8.3% (inactive); that for `CCC(CC)C(C(=O)NC1CCCC1)N1CCN(c2cc(C)nc3ccccc23)CC1` (configuration not stated), 1.05% (inactive).

For the compound `Cc1cc(C)c(S(=O)(=O)N2CCOCC2)cc1C`, the inhibition was 2.37% (inactive). The result for `CC(=O)N1CSCC1C(=O)O` (configuration not stated) reads 3.52% (inactive); that for `O=C(CSc1nc(C2CC2)nc2ccccc12)Nc1cccc(O)c1`, -2.61% (inactive). The figure for `COC(=O)[C@@H](NC(=O)Nc1cc(Cl)ccc1C)C(C)C` is 15.4% (inactive); for `COC(=O)[C@@H]1C[C@@]2(O)[C@H](O)[C@H](O)[C@H](O)C[C@H]2N1Cc1ccc(C(C)(C)C)cc1` it is 6.53% (inactive); for `CCOC(=O)CSc1nc(C)c(Oc2ccc(Cl)cc2Cl)c(=O)[nH]1` it is -1.81% (inactive). The figure for `Cc1cccc(C)c1NC(=O)N1CC(C)OC(C)C1` (configuration not stated) is 5.67% (inactive); for `COc1cc(C)c(C)cc1S(=O)(=O)N1CCCc2ccccc21` it is 3.45% (inactive).

In the case of `CCn1c(SC)nc(O)c(C(c2ccc(OC)c(O)c2)c2c(O)nc(SC)n(CC)c2=O)c1=O`, the inhibition was 30.9% (active). The result for `CN1CCC(=O)N([C@H](CO)Cc2ccccc2)CC1` reads -5.42% (inactive). With `CC(C)NC(=S)N1CCN(S(C)(=O)=O)CC1`, the inhibition was -5.54% (inactive).

In the case of `CCCCN1C(N)=NC[C@@H]1Cc1ccccc1`, the inhibition is 4.61% (inactive).

As to `O=C(/C=C/c1ccccc1)c1ccoc1`, the inhibition was 23% (active). For the compound `COc1ccc(CCNC(=O)Nc2ccc3c(c2)c(=O)n(C)n3C)cc1OC`, the inhibition was 3.03% (inactive). The figure for `COC(=O)CN(c1nc(C)c(Cl)c(OC)n1)S(=O)(=O)c1ccc(C)cc1` is -6.3% (inactive); for `Oc1ccc2ccccc2c1N=Nc1nccs1` it is 22.1% (active). The figure for `Cc1ccc2c(c1)N(CC(=O)N1CCC(C)CC1)C(=O)c1cccnc1O2` is -5.07% (inactive); for `COC(=O)Cc1ccc(N(Cc2ccccc2F)S(=O)(=O)c2ccc(Br)cc2)cc1` it is 0.04% (inactive); for `O=C(CN(c1cc(C(F)(F)F)ccc1Cl)S(=O)(=O)c1ccccc1)NCc1cccnc1` it is 3.26% (inactive). Take `COc1ccc(CNC(=O)c2c[nH]c3c(OC)cc(OC)cc3c2=O)cc1`: the inhibition is -1.89% (inactive). The figure for `O=C(Cn1nc(CNc2ccc(Cl)cc2)[n+]2c1CCCCC2)c1ccc(Cl)cc1` is 28.2% (active). Regarding `NC(=O)C1CCN(C(=O)CC2C(=O)NCCN2Cc2cccc(Oc3ccccc3)c2)CC1` (configuration not stated), the inhibition is 4.81% (inactive).

In the case of `CCOCCCNC(=O)c1ccc(CS(=O)(=O)c2cccc(C(F)(F)F)c2)o1`, the inhibition is 9.27% (inactive). In the case of `Cc1cc(C)nc(NC(=O)/C=C/c2ccc(Cl)cc2)n1`, the inhibition is 0.69% (inactive). The result for `CNS(=O)(=O)c1cccc(C(=O)OCCCC(=O)c2ccccc2)c1` reads 5.65% (inactive). As to `CC(N)C12CC3CC(CC(O)(C3)C1)C2` (configuration not stated), the inhibition is -6.3% (inactive). With `Cc1cc2nc(-c3ccc(Cl)cc3)c(Cc3cccc(F)c3)n2c(C)c1Br`, the inhibition was -5.68% (inactive). As to `O=C(CCl)Nc1ccc(Sc2ccc(NC(=O)CCl)cc2)cc1`, the inhibition was 28.2% (active). Regarding `O=C(CCN1CCc2ccccc2C(O)(c2ccccc2)C1)c1ccc2c(c1)OCCO2` (configuration not stated), the inhibition is 40.8% (active). For `CCCCOC(=O)CNc1nnc(SCC(=O)OCC)[nH]c1=O`, the inhibition is 55.4% (active). As to `O=C(NCCCN1CCOCC1)C1CCCN(S(=O)(=O)N2CCCCC2)C1` (configuration not stated), the inhibition is -6.18% (inactive).

For `Cn1sc(=O)c2cc(S(=O)(=O)NC3CC3)ccc21`, the inhibition was 43.1% (active). Turning to `Cc1cccc(NC(=O)c2ccc3nsnc3c2)c1C`, the inhibition was 122% (active).

Take `Cc1c(NC(=O)c2cc(-c3ccc(Cl)s3)nc3ccccc23)c(=O)n(-c2ccccc2)n1C`: the inhibition is 0.07% (inactive). With `CCOC(=O)N1CCN(S(=O)(=O)c2ccc3c(c2)C(C)C(=O)N3)CC1` (configuration not stated), the inhibition was 2.99% (inactive). The result for `Cc1ccc(C(=O)Cc2nnc(C)s2)cc1` reads 10.8% (inactive); that for `Cc1cc(C)c(NC(=O)CN2C(=O)NC(Cc3ccccc3)C2=O)c(C)c1` (configuration not stated), 3.3% (inactive). For the compound `COCCN1Cc2cccc(C(=O)Nc3ccccc3OC)c2C1=O`, the inhibition was 2.14% (inactive). For `CC[C@@H](C)[C@@H]1CN([C@@H](C)CN2CCC[C@H]2CN2C(N)=NC[C@H]2C(C)C)C(=N)N1CCc1ccc(Cl)c(Cl)c1`, the inhibition was 11.4% (inactive). As to `O=C(Nc1ccccc1)c1nnsc1S(=O)(=O)c1ccc(Cl)cc1`, the inhibition was 58.3% (active).

`Cc1ccc(C2=NN(C(=O)CSc3nc(N)cc(N)n3)C(c3ccco3)C2)cc1` (configuration not stated): the inhibition was 12.7% (inactive).

On to `NC(=O)c1ncn([C@@H]2O[C@H](CNCc3cnc(N4CCOCC4)s3)[C@@H](O)[C@H]2O)n1`, for which the inhibition is -2.34% (inactive). The figure for `Cc1nnnn1/C(=C\c1ccccc1)C(=O)OCC(=O)N1CC2(C)CC1CC(C)(C)C2` (configuration not stated) is 38.6% (active). With `COCCN(CCOC)c1nc(N)c2c(N)nc3c(c2c1C#N)CC(=O)N3Cc1ccc(Cl)cc1`, the inhibition was 32.7% (active). Turning to `CC[C@H](C)C(=O)N[C@H]1CCCN1C(=O)/C=C/c1ccccc1`, the inhibition is 1.82% (inactive). The result for `Cc1ccc(S(=O)(=O)N2CCC(C(=O)N[C@@H](C)C(=O)NCCc3ccccc3)CC2)cc1` reads -6.43% (inactive). The figure for `c1ccc(CC2CCN(c3nc4ccccc4n4cnnc34)CC2)cc1` is -9.78% (inactive); for `COc1ccc2c(c1)c(=Cc1ccc(N(C)C)cc1)c1cc(-c3ccccc3)[n+](C)n12` it is 30.2% (active); for `O=C(NCC(=O)N(Cc1cccs1)C(C(=O)NC1CCCCC1)c1ccco1)c1cccs1` (configuration not stated) it is -12.1% (inactive). `CC(=O)c1c(C)n(-c2ccc(N(C)C)cc2)c2ccc(OCC(N)=O)cc12`: the inhibition was -5.31% (inactive).

Take `N#CCOc1ccc(C2=NO[C@@H]3[C@@H]4C[C@@H]([C@H]5C(=O)N(c6ccc7c(c6)OCO7)C(=O)[C@@H]45)[C@H]23)cc1`: the inhibition was -3.78% (inactive).

In general, inhibition refers to the change of the read-out against control, counted positive when it falls.
